Screening data deposited in PubChem BioAssay by several laboratories.
LGR2 inh: blocks bursicon-induced cAMP signaling via Drosophila LGR2. HEK293 LGR2, CRE-luciferase, bursicon-stimulated, 4 h. inhibition, % at 9.99 µM. 0.35% of 380,000 active;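 active = drop in luminescence signal, shown as inhibition above about 50% in the replicate tests, limit read from the data, passing the limit was not always enough; inconclusive = probably only some replicates passing the limit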;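 also: agonist challenge used bursicon conditioned medium at about half maximal strength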
LMP1 NFkB inh: inhibitors of Epstein-Barr LMP1-induced NF-kappaB reporter. LMP1-induced NF-kappaB luciferase reporter cells, luminescence. inhibition, % at 12.5 µM. 0.69% of 350,000 active. AID 504558; in the data active = inhibition above about 41%; inconclusive = no clear call, values can overlap the other calls;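 also: 0% = neutral control wells and 100% = reference inhibitor control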
TROY NFkB inh: TROY signaling inhibition. inhibition, % at 10 µM. Q293 LMP1-TROYcd NF-kB luciferase reporter, 4 h. AID 1347056. 0.98% of 360,000 active;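 active = compounds whose plate-normalised and pattern-corrected inhibition of the luciferase reporter signal at the single screening dose is 50% or more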
HSP90 refold inh: inhibitors of HSP90 luciferase refolding in rabbit reticulocyte lysate. luciferase refolding luminescence, 3 h. inhibition, % at 5.6 µM. 0.91% of 290,000 active;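 active = inhibition above the screen-wide mean plus 3 SD, computed separately per campaign, cut at about 16% in these data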;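 also: 0% = DMSO wells and 100% = 60 µM geldanamycin wells; inhibitors lower the luminescence because luciferase stays unfolded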
aDG glyco act: increases alpha dystroglycan glycosylation; Pro5-aDG cells, alpha-DG glycosylation AlphaScreen (IIH6); 0% Pro5, 100% B10-LARGE cell signal; activation, % at 10 µM; 0.22% of 360,000 active;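 active = activation of at least 8% versus controls, or a plate z-score of at least 8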;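 also: Pro5 are CHO cells carrying HIG-tagged alpha-DG that lacks glycosylation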
TWEAK Fn14 block: inhibitors of TWEAK-Fn14 interaction signaling; TWEAK-stimulated Fn14 reporter cells, luciferase luminescence, 8 h; inhibition, % at 10 µM; 2% of 360,000 active; AID 1159606; in the data active = inhibition above about 50%
An asterisk follows results filed as active; ? = inconclusive; nt = no result given. Shown are actives, neighbours in structure and some others; about 2.6% of the full set was active somewhere.

SMILES | LGR2 inh | LMP1 NFkB inh | TROY NFkB inh | HSP90 refold inh | aDG glyco act | TWEAK Fn14 block
COc1ccc(C(=O)Nc2nnc(Cc3ccc(OC)c(OC)c3)s2)c(OC)c1 | -39 | -6 | -15 | 6 | 0 | 82*
CC(C)NC(=O)N(C)C[C@@H]1Oc2ccc(NC(=O)Cc3ccccc3)cc2C(=O)N([C@@H](C)CO)C[C@@H]1C | 3 | nt | nt | nt | nt | nt
O=C(Nc1ccccc1)Nc1cccc(Cl)c1 | nt | -12 | -26 | 3 | 2 | -23
CCC(CC)COC(=O)C1=C(C)NC(=O)NC1c1ccccc1Br (stereo not drawn) | -1 | 3 | 8 | -1 | 0 | 81*
COc1ccc(N=C2S/C(=C\c3ccc(Cl)c([N+](=O)[O-])c3)C(=O)N2CCN(C)C)cc1 | ? | -11 | 81* | 2 | 0 | 60*
COc1ccccc1C1(CC(=O)O)CCOC(C)(C)C1 (stereo not drawn) | nt | 68* | 13 | -1 | 0 | -12
CCc1nc(OCc2ccco2)c2sc3nc4c(cc3c2n1)COC(C)(C)C4 | nt | 3 | 10 | 16* | 0 | 21
O=C(N[C@H]1CC[C@H](CCNC(=O)c2ccccc2F)O[C@@H]1CO)c1ccc2c(c1)OCO2 | 7 | nt | nt | nt | nt | nt
FC(F)(F)c1nc(-c2cccs2)ncc1-c1nnnn1-c1ccc(Cl)cc1 | nt | 25 | 66* | 3 | 2 | 99*
O=C(NOCc1ccccc1)c1ccc(Cl)cc1 | 44 | 32 | 30 | nt | 0 | 66*
COc1cccc(NC(=O)COC(=O)c2c3c(nc4ccccc24)CCC(C)C3)c1 (stereo not drawn) | nt | 22 | 36 | 4 | 0 | 57*
CCOC(=O)[C@]12CCCC=C1N(Cc1ccccc1)C(=O)[C@H](CC(=O)NCc1ccc(OC)c(OC)c1)C2 | 0 | nt | nt | nt | 2 | nt
CCNC(=O)C[C@H]1CC[C@@H]2[C@@H](COc3ccc(NC(=O)Cc4cccs4)cc3C(=O)N2C)O1 | -6 | nt | nt | nt | nt | nt
O=C(Nc1nc(-c2ccco2)c(-c2ccco2)s1)C1CC(=O)N(c2ccc3c(c2)OCCO3)C1 (stereo not drawn) | nt | 11 | 29 | 2 | 0 | 81*
COc1ccc2c3c(n(C)c2c1)[C@H](CO)N(C(=O)c1ccncc1)CC31CN(S(C)(=O)=O)C1 | -2 | nt | nt | nt | nt | nt
CCc1ccc2[nH]c(=O)c(CN(Cc3ccccc3)C(=O)Nc3ccccc3OC)cc2c1 | 8 | -13 | 55* | 5 | 1 | 26
O=[N+]([O-])c1ccc(N2CCN(Cc3ccccc3)CC2)c2c1no[n+]2[O-] | 102* | -43 | -15 | nt | 0 | 39
N#C/C(=C\c1ccc(F)cc1)c1n[nH]c(Cn2cncn2)n1 | 2 | 9 | -20 | 7 | 0 | 9
COc1ccc(/C=C/C(=O)N(C)C2CCCCC2)cc1Br | -18 | -38 | -31 | 0 | 0 | -40
Cc1nnc(N2CCCC(C(=O)Nc3cc(F)ccc3F)C2)c2nn(-c3ccccc3)c(C)c12 (stereo not drawn) | nt | 55* | 53* | 5 | 1 | 39
CCCNC(=O)N1[C@H](CO)[C@H](c2ccccc2)[C@H]1CNC(=O)C1CCC1 | -14 | nt | nt | nt | nt | nt
C[C@H](CO)N1C[C@H](C)[C@H](CN(C)C(=O)Nc2ccc(F)cc2)Oc2ccc(NC(=O)Cn3cnnn3)cc2CC1=O | 0 | nt | nt | nt | nt | nt
Cc1ccnc(NC(c2ccccc2)c2ccc3cccnc3c2O)c1 (stereo not drawn) | 9 | 14 | -6 | nt | 1 | -22
O=C1CC(c2ccc(O)c(O)c2)Oc2c1ccc(O)c2O (stereo not drawn) | 32 | 0 | -3 | nt | 0 | 62*
CC(/C=N\N1CCN(c2ccc(Cl)cc2)CC1)=C\c1ccccc1 | -1 | 4 | 62* | -2 | 0 | -6
SMILES | LGR2 inh | LMP1 NFkB inh | TROY NFkB inh | HSP90 refold inh | aDG glyco act | TWEAK Fn14 block
O=C(Nc1ccc2c(c1)OCO2)NC1(C(F)(F)F)Oc2ccccc2O1 | nt | -8 | -2 | -2 | 0 | -26
CNS(=O)(=O)c1cccc(C(=O)OCC(=O)NCCCc2ccccc2)c1 | 26 | -2 | 0 | -1 | 0 | 2
O=c1cc(CSc2nnc(-c3cccs3)n2Cc2ccccc2)nc2sc3ccccc3n12 | nt | 3 | 45 | 6 | 1 | 53*
COc1ccc(CNCCc2ccc(Cl)cc2)cc1OCc1ccccc1 | nt | -2 | 4 | 2 | 2.7* | 15
COc1ccccc1-c1ccc2c(c1)[C@H]1[C@H](CCN1S(=O)(=O)c1cccc(C)c1)[C@H](CO)N2 | -13 | nt | nt | nt | nt | nt
C/C(=N\Nc1nc2ccccc2s1)c1cccs1 | 15 | -38 | -1 | -4 | -1 | 68*
C=CCn1c(C)cc(C2=NNC(=Nc3ccc(C)cc3)SC2)c1C | -27 | -13 | -24 | 2 | 0 | -6
Cn1c(N=Nc2ccc(N3CCOCC3)cc2)[n+](C)c2ccccc21 | -35 | -8 | 70* | -3 | 1 | 45
C[C@H]1CCCCO[C@@H](CN(C)CC2CCCCC2)[C@@H](C)CN([C@@H](C)CO)C(=O)c2cc(NC(=O)Nc3ccc4c(c3)OCO4)ccc2O1 | 1 | nt | nt | nt | nt | nt
C[C@@H]1CN([C@H](C)CO)S(=O)(=O)c2ccc(/C=C/c3ccccc3)cc2O[C@@H]1CN(C)C | 5 | nt | nt | nt | nt | nt
Cc1cc(O)c(-c2n[nH]c3c2C(c2cccc(O)c2)N(Cc2cccnc2)C3=O)cc1Cl (stereo not drawn) | nt | 3 | 63* | 3 | 0 | 18
COc1ccc(S(=O)(=O)N(C)C[C@H]2OCCCC[C@@H](C)Oc3ccc(NS(C)(=O)=O)cc3C(=O)N([C@H](C)CO)C[C@H]2C)cc1 | -14 | nt | nt | nt | nt | nt
CC(SCc1cn2cc(Cl)ccc2n1)C(=O)O (stereo not drawn) | nt | 2 | nt | 2 | 0 | 76*
CN1C(=O)NC(c2ccccc2)C2=C1CN(c1ccc3ccccc3c1)C2=O (stereo not drawn) | nt | -10 | 53* | 3 | 0 | 34
Cc1nn(CC(=O)Nc2cccc(O)c2)c(=O)c2ccccc12 | -6 | -3 | -6 | nt | 0 | 14
C[C@H]1CCCCO[C@H](CN(C)C(=O)Nc2ccc(F)cc2)[C@@H](C)CN([C@@H](C)CO)C(=O)c2cc(NS(=O)(=O)c3cn(C)cn3)ccc2O1 | -3 | nt | nt | nt | nt | nt
